The values that follow come from PubChem BioAssay AID463173 (ICCB-Longwood Screening Facility, Harvard Medical School, 2010).

The whole screen tested about 52,000 compounds, of which about 4,300 (8.3%) were called active. The full list was thinned out, with actives kept by preference. Unmarked numbers belong to inactive results. Cut-off read from the data, not from the text of the source: active = survival mostly below about 52% (no sharp cut-off); inactive = mostly above about 56%.

In this experiment the test system is DeltatarO mutant. Nature of the experiment: S. aureus survival, RN4220 and DeltatarO strains – OD600, teichoic acid synthesis inhibitors, primary screen (AID 463173). Conditions: S. aureus RN4220 wild type/DeltatarO growth, OD600, 18 h, hits give low values, screened at 18.75 µg/mL (by protocol).
On to `O=C(C1CC1)N1CCc2cc(Br)cc(S(=O)(=O)Nc3ccc(F)c(F)c3)c21`, for which the survival was 110%. On to `CCOC(=O)c1cccc(NC(=O)c2cc3ccccn3n2)c1`, for which the survival was 124%.

In the case of `N#Cc1c(-n2ncnc2-c2ccc(F)cc2)sc2c1CCCCC2`, the survival was -4% (active). Take `CCc1ccc(NC(=O)Cn2nc(SC)c(S(=O)(=O)c3ccc(OC)cc3)c2N)cc1`: the survival was 118%. For the compound `CCOC(=O)c1[nH]c2c(c1Cc1ccccc1C)C(=O)CC(c1cc(OC)ccc1OC)C2` (stereo not given), the survival was 82%. For `CC1CCN(C(=O)c2cccc(Cl)c2)CC1`, the survival was 93%. The same measure for `Cc1ccc(CN(Cc2cccn2-c2nnc(N3CCCC3=O)s2)C(=O)Nc2cc(C)cc(C)c2)cc1`: 123%; for `CCCCNc1nc2c(c(=O)n(Cc3ccccc3)c(=O)n2C)n1C`: 66%; for `Cc1ccc(-n2nc(C)c(C(=O)NCCCN3CCN(c4ccc(F)cc4)CC3)c2-n2cccc2)cc1`: 92%. As to `CCCSc1ncc(Cl)c(C(=O)Nc2sc3c(c2C(N)=O)CCCC3)n1`, the survival is 46% (active). Regarding `COc1ccc2c(CNCCc3cccs3)c(C(=O)O)n(Cc3ccccc3C)c2c1`, the survival was 94%.

Take `CCOc1ccc(CNC(=O)c2cc3ccccn3n2)cc1`: the survival is 52% (active). The same measure for `COc1ccc(-n2nc(C(=O)N3CCN(c4ccccc4OC)CC3)c3c4ccccc4n(C)c3c2=O)cc1Cl`: 123%; for `O=C(OCc1cc(=O)n2c3c(sc2n1)CCCC3)c1cccc(NC(=O)c2ccccc2F)c1`: 115%; for `COc1cccc(CC(=O)Nc2ccc(-c3nc4ccccc4s3)cc2Cl)c1`: 69%. The same measure for `Clc1ccc(-c2noc3ncnc(NC4CCCCC4)c23)cc1`: 21% (active); for `N#Cc1ccccc1CSc1nnc(-c2ccc(Br)cc2)o1`: 92%. For the compound `CC(C)c1ccc(OC(=O)c2cc(-c3ccccc3)on2)cc1`, the survival is 109%. `O=C(CCn1cccn1)Nc1ccc(Br)cc1F`: the survival is 93%. For the compound `COc1cccc(NC(=O)c2oc3ccccc3c2NC(=O)COc2ccccc2C)c1`, the survival is 122%. Consider `COc1ccc(CNC(=O)c2ccc3c(c2)N(Cc2cccc(Cl)c2)C(=O)c2ccccc2S3)c(OC)c1`, for which the survival was 83%. As to `CCN(c1ccccc1)S(=O)(=O)c1nnc(NC(=O)c2ccccc2OC)s1`, the survival was 47%.

For `CCOC(=O)CSc1nc2cc3c(cc2c(=O)n1CCCCCC(=O)NCc1ccc(OC)cc1)OCO3`, the survival is 72%. As for `COc1ccccc1NC(=O)N1CCNCC1`, the survival is 73%. In the case of `O=C(c1ccccc1)N1CCc2cc(CNS(=O)(=O)c3ccccc3Cl)ccc21`, the survival was 78%.
